High-throughput results deposited in PubChem by National Center for Advancing Translational Sciences (NCATS).
Rows were chosen to be rich in hits. Some 7.9% of all compounds tested hit in one or more screens of this group.
HCMV inh: qHTS Assay for inhibitors of the human cytomegalovirus (HCMV); HFF cells, HCMV-luciferase reporter, 72 h; hits give low values; activity change, negative = inhibition, % at 57.5 µM; 4.5% of 410,000 active; in the data active means activity change below about -60%; inconclusive means no clear call, values can overlap the other calls; inactive means above about -39%
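Two-dose cell screen: HFF monolayers treated with compounds and infected with luciferase-expressing HCMV at 1 PFU/cell, 72 h at 37C, then lysed for luciferase measurement.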
Lassa entry inh: qHTS for Inhibitors of binding or entry into cells for Lassa Virus; 1.2% of 300,000 active; AID 540256, 2011; Potency, µM (top dose mostly 37.9 µM), inactives show at the top dose activity change, negative = inhibition, most hits filed as inhibitors; Lassa virus pseudotype entry inhibition, cell reporter; calls by dose curve; tested in HEK293 cells; further: potency means the concentration at half of the fitted maximal effect; nearly all actives have a fitted effect of over 50% in size
FMDV inh: High Throughput Screening for Foot and Mouth Disease Virus Antivirals | FMDV antiviral cell-based qHTS | Potency, µM (series often up to 57.9 µM), inactives show top-dose activity change, negative = inhibition, usual class: inhibitors | 1.2% of 410,000 active; calls by dose curve; tested in HEK293T cells; further: read-out not given here; potency means the concentration at half of the fitted maximal effect; nearly all actives have a fitted effect of over 45% in size
HCV inh: qHTS Assay for Inhibitors of Hepatitis C Virus (HCV); AID 651820, 2012; Huh7.5.1 HCVcc-Cre infection, luciferase reporter, 44 h; Potency, µM (doses to about 41.8 µM), inactives show at the top dose activity change, negative = inhibition, most hits filed as inhibitors; 3.4% of 340,000 active; active means well fitted inhibition curve with a large enough effect; inconclusive means small, poorly fitted or top-dose-only effect, or another doubt; inactive means no such curve, though single readings can be large or run the other way; further: potency means the concentration at half of the fitted maximal effect
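Compounds are dispensed onto cells plated 4 h earlier at 1,000 per well, with HCVcc-Cre virus (about 0.5 moi) added next. Following 44 h of culture, luminescent signal is measured for 15 sec after 15 min with substrate at room temperature.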
MARV entry inh: qHTS for inhibitors of binding or entry into cells for Marburg Virus | 1.8% of 300,000 active | Marburg virus pseudotyped entry inhibition, cell reporter | Potency, µM (titrated, usually from 37.8 µM), inactives show top-dose activity change, negative = inhibition, most hits filed as inhibitors; calls by dose curve; tested in HEK293 cells; further: potency means the concentration at half of the fitted maximal effect
Numbers without * were called inactive; ? = inconclusive; . = no result shown; [ ] = another dose, or the depositor's remark. On the % scale 0 is the no-effect control and ±100 the full control effect.

SMILES	HCMV inh	Lassa entry inh	FMDV inh	HCV inh	MARV entry inh
Cc1cc(=O)oc2c(C(=O)/C=C/c3ccccc3)c(O)ccc12	-30	2%	-23%	-8%	?
CCCCSCCCNC(=O)CN1C(=O)COc2ccc(S(=O)(=O)N3CCCC3)cc21	-10	2%[46.1 µM]	-25%	.	15%[46.1 µM]
NCCNc1ccc(C(=O)N2c3ccccc3Sc3ccccc32)cc1[N+](=O)[O-]	30	?	?	11µM*	?
COc1ccc(C(=O)/C(=C\c2ccco2)N2C=CC=CC2=C(C#N)C#N)cc1	.	?	11µM*	11µM*	?
Cc1ccccc1-c1nnc(CN2CCN(c3cc(Cl)ccc3C)CC2)o1	15	3%[46.1 µM]	-17%	.	-23%[46.1 µM]
c1ccc2c(N3CCCCC3)nc(N3CCCC3)nc2c1	-29	?	?	3.2µM*	?
Cc1ccc(NC(=O)c2ccc(F)cc2)cc1S(=O)(=O)N1CCCCCC1	-78*	?	?	?	7.9µM*
COc1ccc(S(=O)(=O)N2CCC(N3CCN(Cc4ccccc4)C(=O)C3=O)CC2)cc1	-6	6%[46.1 µM]	55%	.	.
CC(=O)N(CCCc1ccc(C(C)(C)C)cc1)CCCN(C)C	?	-7%	.	7.9µM*	?
O=C(COC(=O)c1ccc([N+](=O)[O-])cc1)Nc1ccccc1C(=O)NC1CC1	-24	6%[46.1 µM]	-3%	9%	16%[46.1 µM]
CC(=O)N1CCN(c2nc(-c3ccco3)c3c(c2C#N)CC(C)(C)SC3)CC1	-1	-17%	?	13µM*	-21%
O=C1Nc2ccccc2C12OCC(COc1ccc(Cl)cc1)O2 (stereo not drawn)	-11	-6%	?	13µM*	-7%[46.1 µM]
Cc1ccc2oc3c(c(=O)c2c1)C(c1cccc(O)c1)N(Cc1ccccc1Cl)C3=O (stereo not drawn)	-74*	26%[46.1 µM]	21%	.	4%[46.1 µM]
COc1ccccc1NS(=O)(=O)c1cc(NC(C)=O)ccc1N1CCCCC1	-32	.	40%	0%	?
Cc1sc2ncnc(N3CCC(C(=O)NNC(=O)c4ccccc4Cl)CC3)c2c1C	-31	-2%	?	?	?
COC(=O)c1ccc2c(=O)n(C3CCCCC3)c(SCC#N)nc2c1	?	?	-6%	4%	0.015µM*
Cc1ccc(C2CC(=O)c3cnc(N4CCN(c5ccccc5)CC4)nc3C2)cc1 (stereo not drawn)	23	-13%	-3%	-5%	5%
FC(F)(F)c1ccc(CN2C[C@@H]3C(c4ccc(Cl)nc4)C4(c5ccccc5)CC3(C4)[C@H]2c2ccccc2)cc1 (stereo partly drawn)	-65*	.	-10%	-6%	.
COc1ccc(N(C)S(=O)(=O)c2cccc(C(=O)OCC(=O)c3c(N)n(C)c(=O)n(C)c3=O)c2)cc1	?	?	22µM*	?	?
O=[N+]([O-])c1ccc(N2CCN(c3cccc(Cl)c3)CC2)cn1	?	?	-22%	-15%	8.9µM*
CCC=CC[C@@]1(C(=O)OC)C=C[C@@H](C)[C@H](c2ccccc2Br)N1C(=O)C(F)(F)F	.	.	.	.	-1%[14.2 µM]
Fc1ccccc1CSc1ncnc2c1ncn2C1CCCO1 (stereo not drawn)	?	?	29%	-22%	0.89µM*
Oc1ccc(C2=CSC3=NCCN23)cc1O	-7	.	-18%	7%	.
CC(=O)c1ccc(-c2cc(F)cc3c2OC(CNC(=O)Cc2cn4ccsc4n2)C3)s1 (stereo not drawn)	.	.	7%	.	.
N#Cc1c2ccc(OCC(=O)NCc3ccco3)cc2n2ccccc12	-3	11%	-2%	?	-1%[46.1 µM]
SMILES	HCMV inh	Lassa entry inh	FMDV inh	HCV inh	MARV entry inh
O=C(C1=C[C@H](c2ccc(Br)cc2)C[C@H](OCc2ccc(CO)cc2)O1)N1CCN(Cc2ccc3c(c2)OCO3)CC1	?	.	0%	?	.
CC(C)CO/N=C1\C[C@@H](O)[C@@H](O)[C@@H]2[C@@H]3C(=O)N(C4CCCCC4)C(=O)[C@@H]3CC[C@@H]12	.	.	.	.	-14%[14.2 µM]
COc1ccc(CCNC(=O)CSC2=Nc3ccccc3C3=NC(CCC(=O)NCc4ccccc4)C(=O)N23)cc1OC (stereo not drawn)	-25	17%[46.1 µM]	-18%	.	.
Cc1nn(-c2ccccc2)c(C)c1/C=N/NC(=O)CSc1nc2ccccc2c(=O)n1-c1ccc(Br)cc1	-8	-25%	-7%	?	?
OC(c1ccccc1)(c1ccccc1)C1CCN(CCCOc2cccc(C(F)(F)F)c2)CC1	-66*	.	.	.	.
COc1ccc(C2Sc3ccccc3N(CCN(C)C)C(=O)[C@@H]2OC(C)=O)cc1 (stereo partly drawn)	.	.	-5%	.	?
Nc1sc(-c2ccccc2)c(Cc2ccccc2)c1C(=O)O	14	.	-13%	12%	.
CSc1ccc(CN(C)C(C)C(=O)NCC2CCCCC2)cc1 (stereo not drawn)	2	16%[46.1 µM]	-6%	1%	11µM*
CN(C)S(=O)(=O)c1ccc(-c2csc(N/N=C/c3ccco3)n2)cc1	0	8.9µM*	6.3µM*	?	?
COc1ccc2ccccc2c1CNCc1ccc(C)cc1	4	-6%[46.1 µM]	-22%	?	10µM*
O=S(=O)(c1ccc(-c2cc(C(F)(F)F)on2)s1)N1CCN(c2ccccc2F)CC1	?	?	-23%	.	.
Cc1nn(C)c(C(=O)NCc2ccc(Cl)cc2)c1Cl	-80*	-8%	?	?	?
CCOc1ccc2[nH]cc(C(=O)NCc3ccc(F)cc3)c(=O)c2c1	-71*	.	0%	?	.
Cc1cc2nc(-c3ccc(NC(=O)c4ccccc4F)cc3)oc2cc1C	25	27%[46.1 µM]	11%	.	.
COc1ccc(CCN2CCC(CN3C(=S)NC[C@@H]3Cc3ccccc3)CC2)cc1OC	-6	.	.	.	.
COC(=O)C1=C(C)N(Cc2ccccc2)C(=NCc2cccc(C(F)(F)F)c2)N[C@H]1c1cccc(C(F)(F)F)c1	.	.	40µM*	42%[8.37 µM]	.
COc1ccccc1-c1cc2c(c(OC)c1)OCCN(CCC(C)c1ccc(C)o1)C2 (stereo not drawn)	.	.	-11%	.	.
OC(c1ccccc1)(c1nc(-c2ccc3ccccc3c2)cs1)C(F)(F)F (stereo not drawn)	-83*	.	3%	.	.
CCn1ccc2cc(S(=O)(=O)N3CCCN(C(=O)Nc4cccc(Cl)c4)CC3)ccc21	-4	-9%[46.1 µM]	0%	.	.
Cc1nnc(NC(=O)CC(NC(=O)C(F)(F)F)c2ccccc2)s1 (stereo not drawn)	44	-28%	44%	6%	0%[46.1 µM]
CC(C)(C)C(=O)Nc1ccc(S(=O)(=O)c2ccc(NC(=O)C(C)(C)C)cc2)cc1	23	3%	.	-3%	13%
